# Source: PubChem
# PD-1 reverse act: activators reversing PD-1 mediated T-cell inhibition; primary human CD4 T cells, PD-L1 beads, CellTiter-Glo 96 h; activation, % (test concentration not listed); 29,000 tested, under 10 active; AID 2316; call rule not given here;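 also: 0% = median vehicle wells and 100% = positive control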
# U2OS ROS induce: raises reactive oxygen species in U2OS cancer cells | U2OS ROS induction, H2DCF-DA fluorescence | ROS induction (% of piperlongumine), % at 10 µM | 46,000 tested, 2% active | AID 624156; in the data active = ROS induction above about 79%, passing the limit was not always enough;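 also: 0% = DMSO vehicle median and 100% = reference compound median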
# The depositor's hits bear a star; nt = no result given. Many of the other results were omitted from the sample, so hits are more common in it than they were.
SMILES,PD-1 reverse act,U2OS ROS induce
COc1ccccc1CN1C(=O)c2ccccc2[C@@]2(Cc3ccccc3N(CCCN(C)C)C2=O)[C@@H]1c1ccc(CO)cc1,nt,-2.4
NC(=O)C1CCN(C(=O)c2cnn(-c3ccccc3)c2-n2cccc2)CC1,nt,-13.1
N#CC1=C(N)N(c2ccc(S(N)(=O)=O)cc2)C2=C(CCC2)C1(C(F)(F)F)C(F)(F)F,nt,43.9
N#CC1=C(N)Nc2c(c(=O)oc3ccccc23)C1c1ccc(Br)cc1 (centres undefined),-4.2,81.0*
COc1ccc(S(=O)(=O)N2CCOCC2)cc1C(=O)Nc1ccc(S(=O)(=O)C(F)F)cc1,2.6,10.8
Cc1ccc(N2C(=O)C(C=NCc3ccc(C(=O)O)cc3)C(=O)NC2=S)cc1 (centres undefined),nt,-15.5
C[C@H]1CN([C@@H](C)CO)C(=O)Cc2cc(NC(=O)Cc3cn(C)c4ccccc34)ccc2O[C@H]1CN(C)CC1CCCCC1,nt,10.8
COC(=O)C(CC#Cc1ccc2c(c1)[C@]1(C(=O)N2)[C@H](C(=O)NC[C@H](O)c2ccccc2)[C@H]2C(=O)O[C@H](c3ccccc3)[C@H](c3ccccc3)N2[C@@H]1c1ccc(O)cc1)C(=O)OC,nt,-6.4
Cc1cc(C(=O)Nc2cccc3c2O[C@H](CN(C)Cc2ccc(Oc4ccccc4)cc2)[C@H](C)CN([C@H](C)CO)C3=O)n(C)n1,-1.8,18.1
O=C(CSCc1ccccc1)Nc1ccccc1C(=O)NCc1ccccc1,nt,-12.8
Cc1noc(C)c1NC(=O)Nc1cccc2c1O[C@H](CN(C)Cc1ccc(Oc3ccccc3)cc1)[C@H](C)CN([C@@H](C)CO)C2=O,0.2,-4.3
OCCCNc1ncnc2scc(-c3ccccc3)c12,-0.8,2.5
C=C1C(=O)O[C@H]2C3=C(C)CCC[C@]3(C)C(=O)C[C@@H]12,-35.2,84.3*
O=C(CC1CCC1)Nc1ccc(Oc2ccccc2)cc1,nt,-5.6
Clc1ccc(-c2csc3ncnc(NCCN4CCOCC4)c23)cc1,-4.7,139.4*
COc1ccc([Si](C)(C)[C@H]2[C@H](CCO)O[C@@]3(C(=O)N(Cc4ccc(NC(C)=O)cc4)c4ccccc43)[C@@H]2C)cc1,nt,36.0
CS(=O)(=O)Nc1ccc(S(=O)(=O)NCC2CCCO2)cc1 (centres undefined),0.3,95.7*
CC1CCc2sc3ncnc(NCCN4CCOCC4)c3c2C1 (centres undefined),-1.8,79.8*
COc1ccc(O)c(/C=N/NC(=O)CCCCC(=O)NO)c1,nt,-5.3
COCCOC(=O)N1C(=O)[C@@]2(c3cc(C#CCC(C(=O)OC)C(=O)OC)ccc31)[C@H](c1ccc(OCCO)cc1)N1[C@H](c3ccccc3)[C@H](c3ccccc3)OC(=O)[C@H]1[C@@H]2C(=O)N1CCN(c2ncccn2)CC1,nt,112.0*
COc1ccc2cc(C(C)c3nc4ccccc4n3C)ccc2c1 (centres undefined),nt,-9.9
COc1ccc(NC(=O)N(C)C[C@H]2Oc3c(cccc3N(C)C)C(=O)N([C@H](C)CO)C[C@@H]2C)cc1,-0.1,79.4*
Cc1cc(C)cc(NC(=O)CN(c2ccccc2F)S(C)(=O)=O)c1,2.3,-16.1
CCN1CCN(c2c(Cl)cccc2NC(=O)COc2ccc(OC)cc2)CC1,-3.0,9.2
CCc1ccc(NC(=O)NC(C)c2c(-n3cccc3)sc3c2CCCC3)cc1 (centres undefined),nt,8.8
SMILES,PD-1 reverse act,U2OS ROS induce
O=C(COc1ccccc1)Nc1ccc2nn(-c3ccc(Cl)cc3)nc2c1,1.8,-12.7
O=C(O)CC(CC(=O)Nc1cc(C(F)(F)F)cc(C(F)(F)F)c1)c1ccc(Cl)cc1Cl (centres undefined),nt,-2.2
C[C@H]1CN([C@@H](C)CO)C(=O)c2cccc(NC(=O)Nc3cccc4ccccc34)c2O[C@@H]1CN(C)S(=O)(=O)c1ccc(F)cc1,-0.5,150.8*
CCC(C)S(=O)(=O)c1oc(-c2ccc(C)cc2)nc1S(=O)(=O)c1ccccc1 (centres undefined),-14.2,219.5*
C[C@H](CO)N1C[C@H](C)[C@H](CN(C)Cc2ccc3c(c2)OCO3)Oc2ccc(NC(=O)CCCCCC(=O)Nc3ccccc3N)cc2C1=O,-0.1,-4.5
CCOC(=O)c1ccc(NC(=O)O[C@H]2[C@H](OC(=O)Nc3ccccc3)[C@@H](OC(=O)Nc3ccccc3)[C@@H](OC)O[C@@H]2CO)cc1,nt,88.3*
CCOC(=O)C1=CN(c2ccc(C)cc2)C=C(C(=O)OCC)C1c1cccs1,nt,111.7*
COc1ccc(NC(=O)Nc2ccc3c(c2)CC(=O)N([C@@H](C)CO)C[C@H](C)[C@H](CN(C)S(=O)(=O)c2ccc(F)cc2)O3)cc1,nt,96.6*
COc1ccc(S(=O)(=O)N(C)C[C@@H]2Oc3ccc(NC(=O)Nc4ccc(F)cc4)cc3CC(=O)N([C@H](C)CO)C[C@H]2C)cc1,-0.3,-14.4
O=C1c2ccccc2NC(c2ccccc2)N1NS(=O)(=O)c1ccccc1 (centres undefined),nt,-8.6
Cc1cc(C(=O)Nc2cccc3c2O[C@@H](CN(C)Cc2ccc(Oc4ccccc4)cc2)[C@H](C)CN([C@@H](C)CO)C3=O)n(C)n1,-8.2,116.8*
COC(=O)c1c(NC(=O)C2CC(=O)NN2Cc2ccccc2)sc2c1CCC2 (centres undefined),-7.4,149.4*
Cn1c(CNC(=O)c2cccs2)nnc1SCc1ccccc1,nt,15.0
C[C@@H]1CN([C@H](C)CO)C(=O)Cc2cc(NC(=O)Cc3cn(C)c4ccccc34)ccc2O[C@H]1CN(C)Cc1ccccc1,nt,2.6
CN(C)c1ccc(/C=C2/C(=O)Nc3ccccc32)cc1,-0.1,9.2
Cc1cc(C)c(S(=O)(=O)N2CCc3ccccc32)c(C)c1,nt,105.1*
COC(=O)c1c(-c2ccccc2)csc1NC(=O)C1CCCCC1C(=O)O (centres undefined),-0.2,20.5
COC(=O)c1cc(NC(=O)C(C)N(c2ccc(C)cc2)S(C)(=O)=O)ccc1Cl (centres undefined),-1.8,-1.5
C[C@@H]1CN([C@H](C)CO)C(=O)Cc2cc(NC(=O)CCCCCC(=O)Nc3ccccc3N)ccc2O[C@@H]1CN(C)Cc1ccncc1,0.3,-1.2
C[C@H]1CN([C@@H](C)CO)C(=O)Cc2cc(NS(=O)(=O)c3cn(C)cn3)ccc2O[C@@H]1CN(C)Cc1ccc(Oc2ccccc2)cc1,0.1,-7.0
C[C@H](CO)N1C[C@H](C)[C@@H](CN(C)Cc2ccc(Oc3ccccc3)cc2)Oc2c(NC(=O)Nc3ccc(F)cc3)cccc2C1=O,-1.4,82.0*
O=C(NCCN1CCC(Cc2ccccc2)CC1)c1ccc(-c2ccccc2)s1,nt,-0.2
NS(=O)(=O)c1ccc(NC(=S)N2CCc3ccccc3C2)cc1,nt,1.8
O=C(CN1N=C(c2ccccc2)CCC1=O)NC1CC1,nt,-1.2
C[C@@H]1CN([C@@H](C)CO)C(=O)c2cccc(NC(=O)Nc3ccccc3)c2O[C@H]1CN(C)Cc1ccc(Oc2ccccc2)cc1,-3.8,105.3*
COC(=O)COc1cccc(NC(=O)c2ccc(-c3ccccc3)cc2)c1,-3.4,84.3*
COc1ccc([Si](C)(C)[C@@H]2[C@@H](CCO)O[C@]3(C(=O)N(Cc4cccc(N5CCOC5=O)c4)c4ccccc43)[C@H]2C)cc1,nt,100.9*
Cc1cc(Cl)ccc1OC(C)C(=O)N1CCN(c2ccccc2F)CC1 (centres undefined),nt,7.3
Cn1c(=S)n(CCSc2nc3ccccc3[nH]2)c2ccccc21,nt,-14.0
Cc1noc(C)c1S(=O)(=O)Nc1cccc2c1O[C@H](CN(C)S(=O)(=O)c1ccc(Cl)cc1)[C@H](C)CN([C@@H](C)CO)C2=O,nt,103.0*
